In test [1] the target is Oxysterols receptor LXR-alpha (Homo sapiens) (UniProt Q13133). Put plainly: ATG_LXRa_TRANS: Attagene TRANS-FACTORIAL HepG2 Assay for human Liver X Receptor alpha (LXRa) (AID 2282980; active means hit-call score of the fitted dose curve at least 0.9, where 1 is the maximum). To be noted: HepG2 Attagene TRANS reporter, LXRa transactivation. A digest of the protocol:
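HepG2 cells transiently transfected with GAL4-UAS reporter units for chimeric NR-Gal4 proteins, exposed to chemicals for 24 h. Reporter mRNA quantified by RT-PCR and capillary electrophoresis; gain of signal fitted relative to DMSO.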

Test [2] can be described thus: ATG_M_06_TRANS: Attagene TRANS-FACTORIAL HepG2 Assay for M06 Transcription Factor (Internal Marker) (AID 2282983; active means hit-call score of the fitted dose curve at least 0.9, where 1 is the maximum;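 further: reporter transcript level by RT-PCR then capillary electrophoresis fluorescence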). The following applies: HepG2 Attagene TRANS M06 internal marker reporter. A digest of the protocol:
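mRNA levels of a reporter transcript, quantified as FAM fluorescence on capillary electrophoresis, served as readout. HepG2 cells expressing exogenous GAL4-chimera reporter constructs were exposed for 24 h. Gain of signal over DMSO was evaluated.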

Test [3] is described as follows: ATG_M_32_TRANS: Attagene TRANS-FACTORIAL HepG2 Assay for M32 Transcription Factor (Internal Marker) (AID 2282984; active means hit-call score of the fitted dose curve at least 0.9, where 1 is the maximum;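 further: transcript level of a background control reporter unit measured by RT-PCR and capillary electrophoresis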). To be noted: HepG2 Attagene TRANS M32 internal marker reporter. An outline of the steps: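 Fluorescence-detected mRNA induction, HepG2 liver cells, 24 h after dosing. Multiple GAL4-UAS reporter units introduced by transient transfection; background-control endpoint analysed for gain of signal against DMSO.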

The target of test [4] is Nuclear receptor subfamily 4 group A member 2 (Homo sapiens) (UniProt P43354). Put plainly: ATG_NURR1_TRANS: Attagene TRANS-FACTORIAL HepG2 Assay for human Nuclear Receptor Related Protein 1 (NURR1) (AID 2282985; active means hit-call score of the fitted dose curve at least 0.9, where 1 is the maximum). The following applies: HepG2 Attagene TRANS reporter, mRNA readout. An outline of the steps: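 Chimeric NR-Gal4 proteins were expressed in human HepG2 cells bearing GAL4-UAS reporter units, and induced reporter mRNA was quantified 24 h post-dosing by RT-PCR and capillary electrophoresis.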

Test [5] deals with Nuclear respiratory factor 1 (Homo sapiens) (UniProt Q16656). Put plainly: ATG_NRF1_CIS: Attagene CIS-FACTORIAL HepG2 Assay for human Nuclear Respiratory Factor 1 (NRF1) Orphan Gene (AID 2282987). To be noted: HepG2 NRF1 cis-element reporter, Attagene multiplex; actives raise or lower the signal. An outline of the steps:
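HepG2 cells transiently transfected with multiple reporter transcription units under cis-regulatory promoter control, so endogenous transcription-factor activity is read. After 24 h compound exposure, reporter mRNA quantified by RT-PCR, fluorescent labelling, HpaI digestion and capillary electrophoresis; bidirectional fitting versus DMSO.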

Test [6] is described as follows: ATG_NFI_CIS: Attagene CIS-FACTORIAL HepG2 Assay for human Nuclear Factor I (NFI) (AID 2282989). The following applies: HepG2 cis-regulatory reporter, NFI response element transcription; actives raise or lower the signal. An outline of the steps: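 After transient transfection of HepG2 with cis-promoter reporter constructs and 24 h dosing, RNA is reverse-transcribed, amplified, 6-FAM end-labelled and HpaI-digested before capillary analysis. Bidirectional curve fitting against DMSO.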

Test [7] concerns the target Myc proto-oncogene protein (Homo sapiens) (UniProt P01106). The experiment in a line: ATG_Myc_CIS: Attagene CIS-FACTORIAL HepG2 Assay for human Myelocytomatosis (Myc) Proto-Oncogene Transcription Factor (AID 2282990). To be noted: HepG2, Attagene cis-reporter transcription factor activity; actives raise or lower the signal. An outline of the steps: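 HepG2 cells transiently transfected with multiple cis-promoter-driven reporter transcription units, so endogenous TF activity is read. After 24 h compound exposure, reporter mRNA was quantified by RT-PCR, 6-FAM labelling, HpaI digestion and capillary electrophoresis; bidirectional fit versus DMSO.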

A short description of test [8]: ATG_NF_kB_CIS: Attagene CIS-FACTORIAL HepG2 Assay for human Nuclear Factor Kappa B (NF-kB) (AID 2282991). To be noted: HepG2 Attagene cis-factorial NF-kB reporter mRNA; actives raise or lower the signal. An outline of the steps: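 HepG2 cells transiently transfected with multiplexed cis-element reporter units measuring endogenous transcription factor activity; reporter mRNA read 24 h after dosing by RT-PCR, fluorescent labelling, HpaI digestion and capillary electrophoresis. Bidirectional fit against DMSO baseline.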

Test [9] in a line: ATG_NRF2_ARE_CIS: Attagene CIS-FACTORIAL HepG2 Assay for human Nuclear Factor Erythroid 2 Related Factor 2 (NFR2) response to Antioxidant Response Elements (ARE) (AID 2282992). The following applies: HepG2 Attagene ARE/NRF2 reporter, transcription factor activity; actives raise or lower the signal. An outline of the steps: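 Readout: reporter mRNA quantified by RT-PCR plus FAM-labelled primer extension, HpaI digestion and capillary electrophoresis, 24 h after dosing transfected HepG2 cells. Gain or loss of signal is fitted bidirectionally against DMSO baseline.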

Test [10] is described as follows: ATG_Oct_MLP_CIS: Attagene CIS-FACTORIAL HepG2 Assay for human Octamer-Binding Transcription Factor (Oct) (AID 2282993). The following applies: HepG2 Attagene cis-factorial Oct reporter, mRNA; actives raise or lower the signal. An outline of the steps:
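Cells of the HepG2 line express promoter-controlled reporter sequences whose mRNA levels, after 24 h treatment, are measured by RT-PCR and capillary electrophoresis. Increases and decreases are scored relative to DMSO.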

Test [11] has as its target Cellular tumor antigen p53 (Homo sapiens) (UniProt P04637). The experiment in a line: ATG_p53_CIS: Attagene CIS-FACTORIAL HepG2 Assay for human p53 Transcription Factor (AID 2282994). The following applies: HepG2 p53 cis-element reporter, Attagene mRNA; actives raise or lower the signal. An outline of the steps:
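Read-out: reporter mRNA by RT-PCR plus capillary electrophoresis with fluorescence detection. Human HepG2 liver cells carried transfected multi-reporter cis-element constructs, dosed 24 h. Gain or loss of signal fitted bidirectionally against DMSO control.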

Test [12] has as its target Oxysterols receptor LXR-beta (Homo sapiens) (UniProt P55055). The experiment in a line: ATG_LXRb_TRANS: Attagene TRANS-FACTORIAL HepG2 Assay for human Liver X Receptor beta (LXRb) (AID 2282981; active means hit-call score of the fitted dose curve at least 0.9, where 1 is the maximum). To be noted: HepG2 Attagene TRANS GAL4-LXRb reporter, mRNA. An outline of the steps: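 Liver-derived HepG2 cells transfected with Gal4-responsive reporters were dosed for 24 h. Activation was scored as rise in reporter mRNA, by RT-PCR and capillary electrophoresis, above DMSO baseline.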

Test [13] addresses Transcriptional activator Myb (Homo sapiens) (UniProt P10242). Put plainly: ATG_Myb_CIS: Attagene CIS-FACTORIAL HepG2 Assay for human Myeloblastosis (Myb) Proto-Oncogene Transcription Factor (AID 2282986). To be noted: HepG2 Attagene CIS-FACTORIAL Myb reporter transcription; actives raise or lower the signal. A digest of the protocol:
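HepG2 cells were transiently transfected with cis-regulated multiple reporter transcription units reflecting endogenous Myb activity, then exposed to compound for 24 hours. Reporter mRNA was measured by RT-PCR with capillary electrophoresis; bidirectional fitting versus DMSO baseline.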

The target in test [14] is Hepatocyte nuclear factor 4-alpha (Homo sapiens) (UniProt P41235). The experiment in a line: ATG_HNF4a_TRANS: Attagene TRANS-FACTORIAL HepG2 Assay for human Hepatocyte Nuclear Factor 4 alpha (HNF4a) (AID 2282982; active means hit-call score of the fitted dose curve at least 0.9, where 1 is the maximum). To be noted: HepG2 HNF4a transactivation reporter, mRNA readout. An outline of the steps: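 Using HepG2 liver cells transfected with GAL4-UAS reporter units, chemical-induced mRNA increases were assessed after 24 hours. Fluorescent RT-PCR fragments were separated by capillary electrophoresis and compared with DMSO negative controls.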

Inconclusive results are not listed. Active and inactive are the calls of the source. How the source made its calls, unless noted: active means hit-call score of the fitted dose curve at least 0.9, where 1 is the maximum; inactive means score below 0.9.

Chain of Myc proto-oncogene protein (Homo sapiens) (P01106 whole entry, looked up): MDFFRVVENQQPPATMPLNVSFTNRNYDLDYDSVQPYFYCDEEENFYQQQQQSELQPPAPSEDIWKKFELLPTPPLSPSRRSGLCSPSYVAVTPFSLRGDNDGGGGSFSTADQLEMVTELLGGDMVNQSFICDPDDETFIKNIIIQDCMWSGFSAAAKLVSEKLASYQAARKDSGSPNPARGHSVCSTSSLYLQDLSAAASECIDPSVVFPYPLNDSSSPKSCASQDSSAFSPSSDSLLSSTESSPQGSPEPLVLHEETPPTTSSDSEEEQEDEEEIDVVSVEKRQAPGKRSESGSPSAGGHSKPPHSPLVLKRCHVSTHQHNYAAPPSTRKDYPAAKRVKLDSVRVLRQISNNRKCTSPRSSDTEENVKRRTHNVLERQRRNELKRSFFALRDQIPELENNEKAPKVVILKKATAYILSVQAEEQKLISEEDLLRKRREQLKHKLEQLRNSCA
Chain of Transcriptional activator Myb (Homo sapiens) (P10242 whole entry, looked up): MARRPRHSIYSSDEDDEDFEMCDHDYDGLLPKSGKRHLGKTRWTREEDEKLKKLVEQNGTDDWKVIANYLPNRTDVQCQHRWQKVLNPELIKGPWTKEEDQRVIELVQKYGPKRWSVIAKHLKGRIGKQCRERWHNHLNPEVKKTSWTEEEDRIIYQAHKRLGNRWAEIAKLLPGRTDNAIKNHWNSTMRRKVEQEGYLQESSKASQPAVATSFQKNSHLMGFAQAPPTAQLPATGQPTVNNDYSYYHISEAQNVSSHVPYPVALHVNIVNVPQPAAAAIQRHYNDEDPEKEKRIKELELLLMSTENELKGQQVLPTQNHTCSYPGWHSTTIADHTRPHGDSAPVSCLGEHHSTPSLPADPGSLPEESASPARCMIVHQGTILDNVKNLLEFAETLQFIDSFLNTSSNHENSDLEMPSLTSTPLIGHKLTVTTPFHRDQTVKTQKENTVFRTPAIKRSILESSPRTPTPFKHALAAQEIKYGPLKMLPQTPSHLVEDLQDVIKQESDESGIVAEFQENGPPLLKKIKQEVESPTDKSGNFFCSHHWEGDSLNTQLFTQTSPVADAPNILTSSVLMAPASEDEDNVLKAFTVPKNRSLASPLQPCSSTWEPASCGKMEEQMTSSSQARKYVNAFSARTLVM
Chain of Oxysterols receptor LXR-beta (Homo sapiens) (P55055 whole entry, looked up, the tested form may be a part): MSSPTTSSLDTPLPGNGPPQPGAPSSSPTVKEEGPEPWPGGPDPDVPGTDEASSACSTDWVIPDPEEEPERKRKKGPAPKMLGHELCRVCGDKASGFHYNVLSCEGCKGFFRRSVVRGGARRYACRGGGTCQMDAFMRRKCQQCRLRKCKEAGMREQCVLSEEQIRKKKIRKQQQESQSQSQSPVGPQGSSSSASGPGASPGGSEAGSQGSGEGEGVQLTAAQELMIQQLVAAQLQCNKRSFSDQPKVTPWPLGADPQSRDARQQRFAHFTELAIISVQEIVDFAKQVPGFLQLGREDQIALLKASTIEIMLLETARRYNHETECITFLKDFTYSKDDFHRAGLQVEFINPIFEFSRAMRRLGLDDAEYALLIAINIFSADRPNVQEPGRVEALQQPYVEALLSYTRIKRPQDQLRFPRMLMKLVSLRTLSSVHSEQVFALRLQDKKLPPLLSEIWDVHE
Chain of Nuclear receptor subfamily 4 group A member 2 (Homo sapiens) (P43354 whole entry, looked up, the tested form may be a part): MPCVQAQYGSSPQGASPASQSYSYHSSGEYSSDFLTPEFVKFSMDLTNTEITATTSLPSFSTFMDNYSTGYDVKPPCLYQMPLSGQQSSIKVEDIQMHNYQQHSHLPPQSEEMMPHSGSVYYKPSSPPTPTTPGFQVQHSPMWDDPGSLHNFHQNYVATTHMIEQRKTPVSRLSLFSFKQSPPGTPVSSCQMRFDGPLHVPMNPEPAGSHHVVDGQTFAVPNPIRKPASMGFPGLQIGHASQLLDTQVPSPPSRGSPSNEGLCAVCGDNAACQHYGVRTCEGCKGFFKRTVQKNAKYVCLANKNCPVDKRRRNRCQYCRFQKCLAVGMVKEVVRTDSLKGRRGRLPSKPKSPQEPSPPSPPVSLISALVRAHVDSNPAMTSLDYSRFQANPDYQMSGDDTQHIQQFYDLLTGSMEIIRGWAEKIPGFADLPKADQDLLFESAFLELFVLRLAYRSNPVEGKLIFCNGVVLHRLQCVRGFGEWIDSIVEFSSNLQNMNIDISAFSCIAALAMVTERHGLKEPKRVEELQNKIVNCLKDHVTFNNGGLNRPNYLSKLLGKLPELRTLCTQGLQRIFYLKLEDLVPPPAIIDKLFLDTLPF
Chain of Hepatocyte nuclear factor 4-alpha (Homo sapiens) (P41235 whole entry, looked up, the tested form may be a part): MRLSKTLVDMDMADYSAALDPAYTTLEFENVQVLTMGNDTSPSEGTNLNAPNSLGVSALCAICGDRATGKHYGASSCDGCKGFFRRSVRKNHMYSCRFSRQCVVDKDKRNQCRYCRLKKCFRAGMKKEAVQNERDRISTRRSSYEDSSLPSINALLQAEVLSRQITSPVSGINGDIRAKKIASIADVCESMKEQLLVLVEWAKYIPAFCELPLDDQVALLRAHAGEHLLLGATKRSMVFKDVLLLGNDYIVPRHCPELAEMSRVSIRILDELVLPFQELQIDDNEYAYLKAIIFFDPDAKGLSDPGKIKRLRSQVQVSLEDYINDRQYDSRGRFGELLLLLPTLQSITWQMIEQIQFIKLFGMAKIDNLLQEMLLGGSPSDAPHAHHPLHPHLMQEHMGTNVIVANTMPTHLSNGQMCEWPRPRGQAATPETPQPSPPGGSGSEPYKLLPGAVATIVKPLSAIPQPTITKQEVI
Chain of Cellular tumor antigen p53 (Homo sapiens) (P04637 whole entry, looked up): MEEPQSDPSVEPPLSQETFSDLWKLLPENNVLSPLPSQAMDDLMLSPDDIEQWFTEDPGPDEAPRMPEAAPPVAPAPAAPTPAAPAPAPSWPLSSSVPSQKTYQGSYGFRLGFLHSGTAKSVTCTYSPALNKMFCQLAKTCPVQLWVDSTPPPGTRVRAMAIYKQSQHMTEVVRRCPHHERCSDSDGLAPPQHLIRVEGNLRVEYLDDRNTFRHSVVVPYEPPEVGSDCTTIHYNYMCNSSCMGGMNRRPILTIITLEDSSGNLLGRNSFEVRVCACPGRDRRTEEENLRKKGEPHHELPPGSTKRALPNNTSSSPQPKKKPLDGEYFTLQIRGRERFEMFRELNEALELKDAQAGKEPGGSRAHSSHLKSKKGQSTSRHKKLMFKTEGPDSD
Chain of Nuclear respiratory factor 1 (Homo sapiens) (Q16656 whole entry, looked up): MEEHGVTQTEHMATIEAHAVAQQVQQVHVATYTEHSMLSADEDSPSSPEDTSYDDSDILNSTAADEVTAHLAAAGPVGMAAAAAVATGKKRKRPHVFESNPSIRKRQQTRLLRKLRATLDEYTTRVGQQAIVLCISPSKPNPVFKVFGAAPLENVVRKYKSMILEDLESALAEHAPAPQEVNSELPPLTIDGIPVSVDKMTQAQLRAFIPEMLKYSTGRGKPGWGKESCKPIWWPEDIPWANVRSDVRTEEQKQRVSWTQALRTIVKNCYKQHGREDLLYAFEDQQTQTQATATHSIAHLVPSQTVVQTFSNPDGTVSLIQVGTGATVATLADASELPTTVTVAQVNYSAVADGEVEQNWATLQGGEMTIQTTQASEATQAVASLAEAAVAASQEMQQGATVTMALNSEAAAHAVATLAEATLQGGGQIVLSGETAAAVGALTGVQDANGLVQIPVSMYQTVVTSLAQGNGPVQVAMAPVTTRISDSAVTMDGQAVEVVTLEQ
Chain of Oxysterols receptor LXR-alpha (Homo sapiens) (Q13133 whole entry, looked up, the tested form may be a part): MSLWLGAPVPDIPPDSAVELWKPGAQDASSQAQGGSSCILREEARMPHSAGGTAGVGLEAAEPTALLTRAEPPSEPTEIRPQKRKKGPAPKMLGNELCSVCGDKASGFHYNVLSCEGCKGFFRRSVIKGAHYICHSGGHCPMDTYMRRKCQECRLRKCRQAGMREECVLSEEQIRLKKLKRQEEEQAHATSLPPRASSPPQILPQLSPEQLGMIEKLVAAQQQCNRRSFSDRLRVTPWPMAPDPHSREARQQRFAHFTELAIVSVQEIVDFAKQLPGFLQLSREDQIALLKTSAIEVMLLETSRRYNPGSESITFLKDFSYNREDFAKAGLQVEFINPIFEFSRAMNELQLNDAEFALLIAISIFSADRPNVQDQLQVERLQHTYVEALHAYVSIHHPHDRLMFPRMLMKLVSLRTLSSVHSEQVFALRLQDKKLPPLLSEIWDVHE

As to `CCC(C)C1CCCCC1=O` (stereo not given), the compound was classed as inactive in test [1], in [2], in test [3], in test [4], in test [5] and in [6]. Besides, the compound was classed as inactive in [7], in [8], in test [9], in [10] and in test [11].

As for `CC(=O)CCc1ccc(O)cc1`, the outcome in test [12], in test [13], in test [5], in [6], in [7] and in test [8] was inactive. Further, the call in [9], in [10] and in test [11] was inactive.

With `CCOC(=O)COC(=O)c1ccccc1C(=O)OCC`, the compound was called inactive in [14], in test [2], in test [13], in test [5], in test [6] and in test [7]. The compound was classed as inactive in test [9], in test [10] and in [11].

For `NNC(=O)OCc1ccccc1`, the result in test [14], in [2], in test [3], in [4], in [13] and in test [5] was inactive. For the same compound, the compound was classed as inactive in test [6], in test [7], in test [8] and in test [10].

As to `CC(C)C(=O)c1ccccc1`, the compound was called inactive in test [14], in test [2], in test [3], in test [13], in test [5] and in test [6]. The call in [8], in [9], in test [10] and in [11] was inactive.

As for `CC(CO)c1ccccc1` (stereo not given), the call in test [12], in test [5], in test [6], in test [7], in test [8] and in [9] was inactive. In addition, the compound was called inactive in test [10] and in test [11].

On to `O=[N+]([O-])c1cc(N(CCO)CCO)ccc1NCCO`, for which the outcome in test [14], in test [2], in test [3], in [13], in test [5] and in test [6] was inactive. Besides, the outcome in test [8], in test [9] and in test [10] was inactive.

As for `c1ccc(Cc2ccccc2)cc1`, the compound was called inactive in [12], in test [14], in test [2], in test [3], in [4] and in [13]. The call in test [5], in test [6], in test [7], in test [8], in test [9] and in [10] was inactive. In test [11], the outcome was inactive.

With `CN(C)C(=O)Nc1ccccc1`, the result in test [12], in [4], in test [13], in test [5], in test [6] and in test [8] was inactive. The call in [9] and in test [10] was inactive.

With `O=C(O)c1cccc(Cl)n1`, the compound was classed as inactive in test [1], in test [13], in test [5], in test [6], in [7] and in test [8]. Moreover, the outcome in [10] and in test [11] was inactive.

Consider `CC(C)Cc1ccccc1`, for which the compound was called inactive in [14], in test [2], in test [13], in [5], in test [6] and in [7]. Also, the outcome in test [8], in [9] and in test [10] was inactive.

For `c1ccc2scnc2c1`, the call in [12], in test [2], in test [13], in [5], in test [6] and in [7] was inactive. Also, the compound was classed as inactive in test [8] and in test [11].

Regarding `CCOC(=O)CC1(C)OCC(C)O1` (stereo not given), the call in [12], in test [5], in test [6], in test [7], in [8] and in test [9] was inactive.

Turning to `O=Cc1ccccc1O`, the result in [12], in [14], in [3], in [4], in test [13] and in test [5] was inactive. Further, the result in test [7], in test [8], in test [9] and in test [11] was inactive.

As to `CCCCCc1cccc(=O)o1`, the compound was called inactive in test [12], in test [3], in [13], in [5], in [7] and in [8]. In addition, the compound was called inactive in [10].

The term AC50 denotes the concentration at which the activity in the assay is half-maximal. In the case of `C[N+](C)(C)CCO`, the call in [12], in test [14], in test [13], in [5], in test [6] and in test [7] was inactive. The outcome in [10] was inactive. For the same compound, the half-maximal activity concentration (AC50) in [9] was 101 µM (active).

In the case of `CCCCCC1C(=O)CCC1CC(=O)OC` (stereo not given), the compound was classed as inactive in [12], in test [2], in [4], in [13], in [5] and in test [6]. Moreover, the outcome in test [7], in [9], in test [10] and in [11] was inactive.

On to `CC(O)CNCC(C)O` (stereo not given), for which the result in [14], in test [2], in test [13], in test [5], in [7] and in test [9] was inactive. Besides, the compound was called inactive in test [10] and in test [11].

Consider `C1CCCNCC1`, for which the outcome in test [12], in [4], in test [13], in test [5], in [9] and in [10] was inactive.

On to `CC(C)COC(=O)c1ccccc1`, for which the result in test [12], in [14], in [13], in test [5], in test [7] and in [8] was inactive. The result in test [9] and in test [10] was inactive.

As for `Nc1cc([N+](=O)[O-])ccc1C(=O)O`, the outcome in test [12], in [14], in test [4], in [13], in [5] and in test [6] was inactive. Besides, the outcome in test [7] and in test [10] was inactive. The AC50 in [9] is 51.8 µM (active).

Regarding `CCCCCCCCCCCCOCCOS(=O)(=O)O`, the compound was called inactive in test [12], in [2], in test [3], in test [4], in test [13] and in [5]. In addition, the outcome in test [6], in test [8], in test [10] and in test [11] was inactive.

For the compound `NC(=O)NC(N)=O`, the compound was classed as inactive in test [12], in test [14], in [3], in [4], in test [13] and in test [5]. Besides, the result in test [6], in test [7], in test [9], in test [10] and in test [11] was inactive.
